PubChem BioAssay
Active and inactive are the calls of the source.

Experiments:
Albumin (Bos taurus) = Albumin (Bos taurus) (UniProt P02769); assay: bovine serum albumin binders on microarray, profiling panel, artefact control for SMM control protein annotation, biochemical, small-molecule microarray, Alexa647 label, 635/667 nm fluorescence (AID 1118); conditions: BSA-A647 binding, fluorescence 635 nm, higher = more signal;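 note: score merges 667 nm emission intensity and signal-to-noise per printed compound spot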
Chain of Albumin (Bos taurus) (P02769 whole entry, looked up): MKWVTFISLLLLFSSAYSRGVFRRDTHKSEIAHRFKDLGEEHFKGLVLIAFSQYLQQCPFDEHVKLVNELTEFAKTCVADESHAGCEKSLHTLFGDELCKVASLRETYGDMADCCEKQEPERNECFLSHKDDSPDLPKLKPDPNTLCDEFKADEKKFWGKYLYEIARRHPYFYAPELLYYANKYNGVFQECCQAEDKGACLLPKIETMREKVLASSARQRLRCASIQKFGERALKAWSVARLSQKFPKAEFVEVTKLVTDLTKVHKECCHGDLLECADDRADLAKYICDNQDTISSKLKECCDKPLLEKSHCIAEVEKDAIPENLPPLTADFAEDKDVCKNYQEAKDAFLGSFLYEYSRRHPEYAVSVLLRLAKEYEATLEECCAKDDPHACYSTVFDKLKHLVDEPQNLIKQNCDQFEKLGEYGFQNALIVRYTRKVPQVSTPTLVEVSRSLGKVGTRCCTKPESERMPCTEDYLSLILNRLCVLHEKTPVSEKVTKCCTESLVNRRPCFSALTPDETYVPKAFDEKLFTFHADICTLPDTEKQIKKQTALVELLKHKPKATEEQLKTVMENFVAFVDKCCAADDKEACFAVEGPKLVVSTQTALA

[1] = small-molecule microarray binders of probe aXIP, primary screen, biochemical, NeuroSMM set, 635/667 nm fluorescence (AID 1119); conditions: higher = more signal, called active from +8 up or from −8 down;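 note: probe is the protein aXip251-270 applied at 1 µg/mL to compound-printed slides; binding of probe to printed compounds measured as 667 nm fluorescence plus signal to noise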
[2] = small-molecule binders of probe aNOTCH3, primary screen, biochemical, small-molecule microarray, 635/667 nm fluorescence (AID 1120); conditions: higher = more signal;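 note: probe is a biotin-tagged antibody raised against NOTCH3 rather than NOTCH3 protein; score merges spot fluorescence near 667 nm with spot signal to noise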
[3] = small-molecule binders of probe aNOTCH2, primary screen, biochemical, small-molecule microarray, 635/667 nm fluorescence (AID 1121); conditions: higher = more signal;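 note: score merges feature fluorescence read at 667 nm with its signal to noise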
[4] = target: Carbonic anhydrase 2 (Homo sapiens) (UniProt P00918); assay: CAII small-molecule binders, profiling panel, biochemical, small-molecule microarray, Alexa647-labelled CAII (AID 1122); conditions: CAII-A647 binding fluorescence, higher = more signal
[5] = COS7 lysate on small-molecule microarray, probe aHis, 635 nm (AID 1123); conditions: COS7 cell lysate, fluorescence, higher = more signal;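 note: z-score combines 667nm fluorescence intensity with signal-to-noise per printed compound spot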
[6] = compound binding in COS7 lysate, probe aLAP1, primary screen, cell lysate, small-molecule microarray (AID 1124); conditions: probe aLAP1, fluorescence, higher = more signal;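 note: lysate comes from COS7 cells expressing LAP1 and is applied at 0.3 µg/mL; score merges spot fluorescence near 667 nm with signal-to-noise over triplicate slides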
Sam68 (KHDRBS1) = assay: Sam68 small-molecule binders, primary screen, biochemical, small-molecule microarray, 635 nm fluorescence (AID 1125); conditions: small-molecule microarray binding, higher = more signal;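 note: score merges 667 nm channel intensity with signal to noise over triplicate slides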
[7] = tested on: Chordin-like protein 2 (CHRDL2); assay: CHRDL2 small-molecule binders, primary screen, biochemical, small-molecule microarray, 635 nm fluorescence (AID 1126); conditions: small-molecule microarray binding, fluorescence 635 nm; higher = more signal;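 note: printed compound slides probed with Chrdl2 protein at 4 µg/mL for 1 h at 4 C; score merges 667 nm emission intensity with signal to noise over three replicate slides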
[8] = target: Concanavalin-A (Canavalia ensiformis) (UniProt P02866); assay: ConA small-molecule binders, primary screen, artefact control for SMM control protein annotation, biochemical, small-molecule microarray, Alexa647 label, 635 nm (AID 1127); conditions: ConA-A647 binding fluorescence, higher = more signal;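 note: z combines 667 nm emission intensity with signal-to-noise across three replicate slides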
Chain of Concanavalin-A (Canavalia ensiformis) (P02866 whole entry, looked up): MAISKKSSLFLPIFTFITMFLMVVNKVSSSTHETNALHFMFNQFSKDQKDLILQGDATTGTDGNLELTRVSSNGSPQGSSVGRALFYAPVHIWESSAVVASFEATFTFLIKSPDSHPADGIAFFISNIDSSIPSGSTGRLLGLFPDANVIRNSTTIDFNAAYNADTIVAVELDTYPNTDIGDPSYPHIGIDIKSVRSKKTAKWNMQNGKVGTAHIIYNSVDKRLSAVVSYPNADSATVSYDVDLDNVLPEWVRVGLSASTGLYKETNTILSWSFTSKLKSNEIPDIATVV

Row | SMILES | composite z-score (Albumin (Bos taurus)) | composite Z-score [1] | composite z-score [2] | composite z-score [3] | composite z-score [4] | composite z-score [5] | composite z-score [6] | composite z-score (Sam68 (KHDRBS1)) | composite z-score [7] | composite z-score [8]
1 | CCOC(=O)C1=CCC(c2cccn2C(=O)OC(C)(C)C)N(S(=O)(=O)c2ccc(C)cc2)C1 (stereo not given) | 0.871 | 0.76 (inactive) | 0.17 | 0.0351 | 0.523 | 2.82 | 0.421 | 0.948 | 0.551 | 0.722
2 | CCCCC(=C=CC[C@@H](O)c1ccccc1OCCO)C[C@@H](O)c1ccccn1 | 0.043 | 0.504 (inactive) | -0.0077 | -0.197 | 0.678 | 0.522 | 0.137 | 0.81 | 0.179 | 0.287
3 | CCCCN1CC=CC23O[C@@H]4C=CCCOC(=O)C4[C@H]2C(=O)N(CCO)[C@@H]3C1=O (stereo not given in full) | 0.0656 | -0.535 (inactive) | -0.246 | -0.109 | 0.79 | -1.36 | 1.94 | -0.33 | -0.418 | -0.0932
4 | COCCOC(=O)N1C(=O)[C@@]2(c3cc(C#CCNC(N)=O)ccc31)[C@H](C(=O)Nc1nc3ccccc3s1)[C@H]1C(=O)O[C@H](c3ccccc3)[C@H](c3ccccc3)N1[C@@H]2c1ccc(O)cc1 | -0.376 | -0.263 (inactive) | 0.0203 | -0.0094 | 0.214 | 0.734 | 0.16 | 1.02 | 0.306 | 1.1
5 | CC(C)(C)OC(=O)CC[C@@]1(C(N)=O)N=C(c2ccc(OCCCO)cc2)O[C@@H]1c1ccccc1CN=[N+]=[N-] | 0.818 | -0.0657 (inactive) | 0.651 | 0.27 | 0.876 | 3.13 | 1.12 | 0.914 | 0.312 | 0.933
6 | CCOC(=O)C[C@H]1[C@H](OC(=O)c2cc3ccccc3oc2=O)[C@@H](NC(=O)Cc2ccc(OC)cc2)c2cc(OCCCO)ccc2N1C(=O)Cc1ccc(OC)cc1 | 0.112 | 0.594 (inactive) | 0.0522 | -0.162 | 0.709 | 0.638 | -0.0915 | 0.23 | 0.441 | 0.817
7 | C=C(COC)C(=O)CC[C@H](OC(C)=O)c1ccc(CO)o1 | 0.485 | 4.03 (inactive) | -0.0328 | -0.14 | 0.472 | -0.273 | -0.218 | -0.893 | 0.268 | 0.753
8 | CCOC(=O)C1=C[C@@H](C(C)(C)C)N(S(=O)(=O)c2ccc(C)cc2)[C@H]1c1ccc(OC)cc1 | 0.847 | -0.244 (inactive) | 0.116 | -0.0956 | 0.392 | 1.8 | 0.315 | 1.3 | 0.209 | 1.14
9 | CN1C(=O)C2C=CC(C(O)c3cccs3)N(N(c3ccccc3)c3ccccc3)C2C1=O (stereo not given) | 0.994 | 0.343 (inactive) | 0.17 | -0.0037 | 0.714 | 1.69 | 0.518 | 1.02 | -0.362 | 0.644
10 | Cc1ccc(N2C(=O)c3ccccc3[C@@H](C(=O)NCCN3CCOCC3)[C@@H]2c2ccc(CO)cc2)nc1 | 0.132 | 0.309 (inactive) | 0.595 | -0.162 | -0.234 | 0.719 | -0.496 | -0.342 | -1.27 | -0.469
11 | O=C1O[C@@H](c2ccccc2)[C@@H](c2ccccc2)N2[C@@H](c3ccc(OCCO)cc3)[C@]3(C(=O)Nc4ccc(C#CC5=CCCCC5)cc43)[C@@H](C(=O)Nc3nc4ccccc4s3)[C@H]12 | -0.01 | 0.159 (inactive) | 0.674 | -0.42 | 0.303 | 1.14 | -0.142 | 1.28 | 0.163 | 1.07
12 | COCCOC(=O)N1C(=O)[C@@]2(c3cc(C#CC4(O)CCCCCC4)ccc31)[C@H](C(N)=O)[C@H]1C(=O)O[C@H](c3ccccc3)[C@H](c3ccccc3)N1[C@@H]2c1ccc(OCCO)cc1 | 0.736 | 0.133 (inactive) | 0.086 | -0.118 | 0.566 | 2.58 | 0.412 | 1.3 | -0.0029 | 1.17
13 | COc1ccc(CCNC(=O)[C@@]2(C)c3ccccc3C(=O)N(Cc3ccc(OC(F)(F)F)cc3)[C@H]2c2ccc(CO)cc2)cc1 | -0.146 | 0.431 (inactive) | -0.104 | -0.163 | 0.611 | 1.37 | 0.687 | 1.3 | 0.309 | 0.781
14 | Cc1cccc([C@H]2C[C@H]3C(Br)=C[C@@]2(CO)C(=O)[C@]32CO2)c1 | -0.155 | -0.288 (inactive) | -0.108 | -0.147 | 0.362 | 0.182 | -0.24 | 0.671 | -0.15 | -0.0472
15 | CC[C@@H]1C=C(C(=O)O)[C@H](c2cccc(Cl)c2)N1S(=O)(=O)c1ccc(C)cc1 | 0.951 | -0.147 (inactive) | -0.0581 | 0.0274 | 0.824 | 2.46 | 0.501 | 1.09 | -0.682 | 0.471
16 | CCN1C(=O)C2CC(=O)C3C(CN(S(=O)(=O)c4ccc(C)cc4)C3c3ccc(C)cc3)C2C1=O (stereo not given) | 0.449 | 0.37 (inactive) | 0.0282 | -0.108 | 0.75 | 2.05 | 1.11 | 0.768 | -0.99 | 0.99
17 | COc1ccc(CCNC(=O)[C@@]2(c3ccc([N+](=O)[O-])cc3)CC(=O)N(C3CCCCC3)[C@@H]2c2ccc(CO)cc2I)cc1 | -0.127 | 0.931 (inactive) | 0.0293 | 0.0254 | 0.364 | 1.52 | 0.89 | 0.962 | 0.252 | 0.754

Row | SMILES | composite z-score (Albumin (Bos taurus)) | composite Z-score [1] | composite z-score [2] | composite z-score [3] | composite z-score [4] | composite z-score [5] | composite z-score [6] | composite z-score (Sam68 (KHDRBS1)) | composite z-score [7] | composite z-score [8]
18 | O=C1N(Cc2ccccc2)c2ccccc2C[C@@]12N=C(c1ccc(OCCCO)cc1)O[C@H]2c1ccccc1 | 0.542 | -0.329 (inactive) | -0.0328 | -0.0664 | 0.183 | 2.47 | -0.0401 | 1.29 | 0.0949 | 1.06
19 | CN(C)CCCC[C@@H]1NC(=O)[C@H]2C[C@@H](C(=O)NCCCCCCNC(=O)CS)[C@@H](c3cccc(OCCO)c3)N2C1=O | 0.105 | 0.333 (inactive) | -0.195 | -0.105 | 0.249 | 1.01 | 0.586 | 0.378 | -0.0352 | 0.847
20 | CC[C@@H](O[Si](C#C[Si](C(C)C)(C(C)C)C(C)C)(C(C)C)C(C)C)c1cn([C@H](CO)Cc2ccccc2)nn1 | 0.239 | 0.133 (inactive) | -0.0077 | -0.0995 | 0.409 | 0.398 | 0.0485 | 1.09 | 0.414 | 0.346
21 | [N-]=[N+]=NCc1ccccc1[C@H]1OC(c2ccc(OCCCO)cc2)=N[C@@]1(Cc1ccccc1N=[N+]=[N-])C(N)=O | 0.884 | 0.385 (inactive) | 0.339 | -0.229 | 0.743 | 2.72 | -0.182 | 1.27 | -0.0265 | 1.08
22 | CC(C)N1C(=O)[C@@]2(Cc3ccccc31)c1ccccc1C(=O)N(Cc1ccccc1)[C@H]2c1ccc(CO)cc1 | -0.103 | -0.289 (inactive) | -0.118 | -0.205 | -0.224 | 0.0227 | 1.79 | 0.316 | 0.702 | -0.0679
23 | C=C(C(=O)CC[C@H](OC(=O)c1ccccc1-c1ccccc1C(=O)O)c1ccc(OCCO)cc1)C(C)C | 0.816 | -0.691 (inactive) | 0.0282 | -0.106 | 0.59 | 1.61 | -0.284 | 0.884 | -0.0766 | 0.708
24 | COc1ccc(C(O)C2C=CC3C(=O)N(C)C(=O)C3N2Nc2ccccc2)cc1 (stereo not given) | 0.986 | 0.195 (inactive) | 0.344 | 0.0753 | 0.376 | 2.87 | 0.388 | 1.28 | -0.224 | 1.17
25 | CC(C)[Si]1(C(C)C)OCc2cc(-c3ccc(-c4ccc(Cl)c(Cl)c4)o3)nc(-c3ccc(Oc4ccccc4)cc3)c21 | -0.753 | -1.23 (inactive) | -0.292 | -0.197 | -0.554 | -0.558 | -0.397 | -1.08 | -1.24 | -1.08
26 | CC(C)Cc1ccc(CN2CC[C@@H](NC(=O)c3ccccc3)C2)cc1 | 0.767 | 0.196 (inactive) | -0.129 | -0.109 | -0.0412 | -0.0414 | -0.0172 | -0.252 | 0.345 | -0.52
27 | O=C1OCCC/C=C\[C@H]2OC34C=CCN(Cc5ccccc5)C(=O)[C@H]3N(CCO)C(=O)[C@@H]4C12 (stereo not given in full) | -0.78 | 0.822 (inactive) | 0.157 | -0.0658 | 0.885 | 1.11 | 0.623 | 0.747 | -0.32 | -0.619
28 | CCOC(=O)C1=CCC(c2ccncc2)N(S(=O)(=O)c2ccc(C)cc2)C1 (stereo not given) | 0.924 | 0.525 (inactive) | 0.191 | -0.0621 | 0.702 | 2.6 | 1.05 | 1.3 | 0.192 | 0.786
29 | CO[C@H]1O[C@H](CO)[C@@H](OC(=O)Nc2ccccc2)[C@@H]2OC(=O)[C@@H](Cc3ccccc3)C/C=C/C[C@H](Cc3ccccc3)C(=O)O[C@@H]12 | 0.0558 | 0.547 (inactive) | 0.106 | -0.0486 | 0.315 | 0.923 | 0.79 | 0.296 | -0.0529 | -0.216
30 | C=C[C@H](OC)[C@@H](O)c1ccc(OC)c(O)c1 | 0.985 | -0.272 (inactive) | -0.557 | -0.19 | 0.145 | -0.651 | -0.0037 | -2.47 | -1.01 | -1.9
31 | COCCOC(=O)N1C(=O)[C@@]2(c3cc(C#CCNC(N)=O)ccc31)[C@H](c1ccccc1OCCO)N1[C@H](c3ccccc3)[C@H](c3ccccc3)OC(=O)[C@H]1[C@@H]2C(=O)N1CCCCCCC1 | 0.0576 | 0.627 (inactive) | 0.0556 | -0.121 | 0.447 | 0.75 | 1.41 | 1.32 | 0.354 | 1.12
32 | COc1ccc([Si](C)(C)[C@@H]2[C@@H](CC(=O)N3Cc4ccccc4C[C@H]3CO)O[C@]3(C(=O)N(Cc4ccc(I)cc4)c4ccccc43)[C@H]2C)cc1 | -0.145 | 0.26 (inactive) | 0.0676 | -0.133 | 0.284 | 0.583 | -0.098 | 1 | 1.35 | 0.957
33 | COc1cc(Cc2cc3c(c(-c4ccccc4)n2)[Si](C(C)C)(C(C)C)OC3)cc(OC)c1OC | -1.25 | 0.23 (inactive) | -0.0682 | -0.0028 | 0.153 | -0.317 | -0.27 | -1.26 | 0.296 | -0.264
34 | CCCCCN1CC=CC23O[C@@H]4/C=C\CCCOC(=O)C4[C@H]2C(=O)N(CCO)[C@@H]3C1=O (stereo not given in full) | 0.73 | 0.0463 (inactive) | -0.18 | -0.14 | 0.823 | 2.17 | 0.657 | 0.428 | 0.323 | 0.433
